Common to all, as to assay: NCI-60 one-dose screen, 48 h (100 = growth as untreated, 0 = no growth, -100 = all killed)
Details in all cases: 10 µM

Assay [1] deals with T-47D breast.
For assay [2], the system named is BT-549 breast.
Assay [3] deals with MDA-MB-435 melanoma.
Assay [4] has as its system SW-620 colon.
Assay [5] relates to MCF7 breast.
Assay [6] has as its system HCT-116 colon.
Assay [7] concerns HCC-2998 colon.
The subject of assay [8] is KM12 colon.

The text below walks through data of PubChem BioAssay (NCI).

SMILES strings stand for the structures. The panel holds about 83,000 compounds, 20% with a hit somewhere; the sample as a whole holds those more often.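 Negative percent growth values reflect cell death: -40 means 40% of the cells present at the start died, and -100 means all died.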 Unmarked numbers belong to inactive results. Activity calls are given as the source filed them. How the source made its calls: active means growth percent below 10; inactive means the rest.

As for `NC1=CC(=O)C(=O)c2cccnc21`, the growth in assay [1] was 97.9%; in assay [2] it was 86%; in assay [3], -82.8% (active); in assay [4], 73.8%; in assay [5], 52.5%; in assay [6], 86.6%. In addition, the growth is 83% in assay [7] and 76.7% in assay [8].
Consider `CCCCC1(O)CCCCC1`, for which the growth in assay [1] was 91.5%; in assay [2], 95.5%; in assay [3], 106%; in assay [4], 102%; in assay [5] it was 101%; in assay [6], 102%. Also, the growth in assay [7] is 103%; in assay [8] it was 96.8%.
For `CCCCN(CCCC)C(=O)[C@H](CC)[C@@H]1CC[C@@H](C)[C@@H]([C@H](C)[C@@H](O)[C@@H](C)C(=O)[C@H](CC)C2O[C@]3(C=C[C@@H](O)[C@]4(CC[C@@](C)([C@H]5CC[C@](O)(CC)[C@H](C)O5)O4)O3)[C@H](C)C[C@@H]2C)O1` (some centres not stated), the growth in assay [1] is 5.04% (active); in assay [2] it was 8.46% (active); in assay [3], 4.48% (active); in assay [4], 9.41% (active); in assay [5], -14.1% (active); in assay [6], 2.55% (active). The growth in assay [7] is 2.49% (active); in assay [8], 20.6%.
For `CC[C@@H](C(=O)[C@@H](C)[C@@H](O)[C@H](C)[C@@H]1O[C@@H]([C@@H](CC)C(=O)N(CC)CC)CC[C@@H]1C)C1O[C@]2(C=CC(=O)[C@]3(CC[C@@](C)([C@H]4CC[C@](O)(CC)[C@H](C)O4)O3)O2)[C@H](C)C[C@@H]1C` (some centres not stated), the growth in assay [1] was 16.2%; in assay [2], 43.8%; in assay [3], 30.2%; in assay [4], 25.3%; in assay [5] it was 5.81% (active); in assay [6], 5.97% (active). Moreover, the growth is 29% in assay [7] and 40.9% in assay [8].
For `NS(=O)(=O)Oc1ccc(NC(=O)C2CCCCCC2)cc1`, the growth was 90.7% in assay [1]; 104% in assay [2]; 106% in assay [3]; 106% in assay [4]; 97.7% in assay [5]; 105% in assay [6]. For the same compound, the growth in assay [7] and in assay [8] was 101% each time.
As to `COc1cccc(-c2nc3sccn3c2-c2cccc(S(C)(=O)=O)c2)c1`, the growth in assay [1] was 98.7%; in assay [2] it was 103%; in assay [3], 110%; in assay [4], 104%; in assay [5], 79.6%; in assay [6], 104%. In addition, the growth was 94% in assay [7] and 109% in assay [8].
As for `N#CC1=C(N)Oc2cc(N)ccc2C1c1cccnc1` (configuration not stated), the growth is 94.2% in assay [1]; 88.4% in assay [2]; 71.8% in assay [3]; 90.1% in assay [4]; 89.4% in assay [5]; 88.3% in assay [6]. Further, the growth was 82.4% in assay [7] and 89.7% in assay [8].
Turning to `Cc1cc(CCNC=O)c(C)c2c1sc1ccccc12`, the growth in assay [1] was 92.8%; in assay [2], 96.9%; in assay [3], 94.5%; in assay [4] it was 102%; in assay [5] it was 100%; in assay [6], 94%. Besides, the growth in assay [7] is 104%; in assay [8], 103%.
On to `O=C(N/N=C/c1cc([N+](=O)[O-])ccc1O)c1cccc2ccccc12`, for which the growth is 28.3% in assay [1]; 45.2% in assay [2]; 57.1% in assay [3]; 47.7% in assay [4]; 16.5% in assay [5]; 18.4% in assay [6]. Also, the growth was 52.4% in assay [7] and 56.1% in assay [8].
As for `CN(C)CCCN1c2ccccc2CCc2ccc(Cl)cc21`, the growth in assay [1] is 41.3%; in assay [2], 77.8%; in assay [3] it was 28.5%; in assay [4], 89%; in assay [5], 50.8%; in assay [6], 43%. In addition, the figures for the growth in assay [7] and in assay [8] were -13.4% (active) and 79.3%, respectively.
Take `C=C1CCC2(C#N)[C@H]3[C@H](CC[C@@H]2C)[C@@H](C)C[C@@H](CC(C)(C)NC(=O)CN2CCC2=O)[C@H]13` (some centres not stated): the growth in assay [1] was 12.5%; in assay [2], 55.3%; in assay [3], 57.9%; in assay [4], 74.6%; in assay [5] it was 35.2%; in assay [6], 39%. Further, the growth is 41.1% in assay [7] and 42.7% in assay [8].
For `CC(C)(C)OC(=O)N1CCc2c(sc3ncnc(N/N=C/c4ccc(Br)cc4)c23)C1`, the growth in assay [1] is 34.2%; in assay [2], 74.9%; in assay [3], -20.4% (active); in assay [4], 55%; in assay [5], 12.6%; in assay [6] it was 47.3%. The growth in assay [7] is 72.1%; in assay [8], 46.6%.
In the case of `COc1ccc(/C=C/C(=O)C(=O)/C=C/c2ccc(OC)c(OC)c2)cc1OC`, the growth in assay [1] is 35.8%; in assay [2], 14.8%; in assay [3], 12.2%; in assay [4], 4.43% (active); in assay [5], 4.02% (active); in assay [6] it was -74.8% (active). In addition, the growth in assay [7] was 21.9%; in assay [8] it was -4.31% (active).
Turning to `CC(C)(C)OC(=O)N1CCc2c(sc3ncnc(N/N=C/c4cccc5ccccc45)c23)C1`, the growth in assay [1] was 12.6%; in assay [2], 58.7%; in assay [3], -11.7% (active); in assay [4], 27.3%; in assay [5] it was 2.21% (active); in assay [6], 10.5%. Also, the growth in assay [7] was 37.1%; in assay [8] it was 23.4%.
